Laboratory results published in the supplement of paper PMC8975748.
Structures can show the parent of a compound that is named as a salt.

Experiments:
[1] = tested on: Saccharomyces cerevisiae BY4741 SeMeCo community; test: z-score of prototroph abundance vs DMSO median; higher = larger share of this subpopulation than in DMSO controls; settings: 10 µM; 24 h; SM minimal medium; subpopulation (auxotrophy): Prototroph
Summary of the method: (§1)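 A Saccharomyces cerevisiae BY4741 community carried four plasmids, each restoring one auxotrophy and encoding a distinct fluorescent protein. It was pre-grown overnight to OD600 1.0, diluted to 0.3, and 70 µl was added to 384-well plates acoustically predosed with library drugs (10 µM final), then grown 24 h in minimal SM medium. Cells were paraformaldehyde-fixed and imaged by automated confocal microscopy, with single-auxotroph fluorescent strains setting thresholds and autofluorescence correction. Each subpopulation's abundance was scored as a z-score against the vehicle-well median.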

[2] = tested on: Saccharomyces cerevisiae BY4741 SeMeCo community; test: z-score of subpopulation abundance vs DMSO median, subpopulation auxotrophic for M; higher = larger share of this subpopulation than in DMSO controls; settings: 10 µM; 24 h; SM minimal medium; subpopulation (auxotrophy): M
Summary of the method: as §1

[3] = tested on: Saccharomyces cerevisiae BY4741 SeMeCo community; test: z-score of subpopulation abundance vs DMSO median, subpopulation auxotrophic for L; higher = larger share of this subpopulation than in DMSO controls; settings: 10 µM; 24 h; SM minimal medium; subpopulation (auxotrophy): L
Summary of the method: as §1

[4] = tested on: Saccharomyces cerevisiae BY4741 SeMeCo community; test: z-score of subpopulation abundance vs DMSO median, subpopulation auxotrophic for U; higher = larger share of this subpopulation than in DMSO controls; settings: 10 µM; 24 h; SM minimal medium; subpopulation (auxotrophy): U
Summary of the method: as §1

[5] = tested on: Saccharomyces cerevisiae BY4741 SeMeCo community; test: z-score of subpopulation abundance vs DMSO median, subpopulation auxotrophic for H; higher = larger share of this subpopulation than in DMSO controls; settings: 10 µM; 24 h; SM minimal medium; subpopulation (auxotrophy): H
Summary of the method: as §1

[6] = tested on: Saccharomyces cerevisiae BY4741 SeMeCo community; test: z-score of subpopulation abundance vs DMSO median, subpopulation auxotrophic for LU; higher = larger share of this subpopulation than in DMSO controls; settings: 10 µM; 24 h; SM minimal medium; subpopulation (auxotrophy): LU
Summary of the method: as §1

[7] = tested on: Saccharomyces cerevisiae BY4741 SeMeCo community; test: z-score of subpopulation abundance vs DMSO median, subpopulation auxotrophic for LM; higher = larger share of this subpopulation than in DMSO controls; settings: 10 µM; 24 h; SM minimal medium; subpopulation (auxotrophy): LM
Summary of the method: as §1

[8] = tested on: Saccharomyces cerevisiae BY4741 SeMeCo community; test: z-score of subpopulation abundance vs DMSO median, subpopulation auxotrophic for HM; higher = larger share of this subpopulation than in DMSO controls; settings: 10 µM; 24 h; SM minimal medium; subpopulation (auxotrophy): HM
Summary of the method: as §1

[9] = tested on: Saccharomyces cerevisiae BY4741 SeMeCo community; test: z-score of subpopulation abundance vs DMSO median, subpopulation auxotrophic for UM; higher = larger share of this subpopulation than in DMSO controls; settings: 10 µM; 24 h; SM minimal medium; subpopulation (auxotrophy): UM
Summary of the method: as §1

[10] = tested on: Saccharomyces cerevisiae BY4741 SeMeCo community; test: z-score of subpopulation abundance vs DMSO median, subpopulation auxotrophic for HL; higher = larger share of this subpopulation than in DMSO controls; settings: 10 µM; 24 h; SM minimal medium; subpopulation (auxotrophy): HL
Summary of the method: as §1

[11] = tested on: Saccharomyces cerevisiae BY4741 SeMeCo community; test: z-score of subpopulation abundance vs DMSO median, subpopulation auxotrophic for HLU; higher = larger share of this subpopulation than in DMSO controls; settings: 10 µM; 24 h; SM minimal medium; subpopulation (auxotrophy): HLU
Summary of the method: as §1

[12] = tested on: Saccharomyces cerevisiae BY4741 SeMeCo community; test: z-score of subpopulation abundance vs DMSO median, subpopulation auxotrophic for HLM; higher = larger share of this subpopulation than in DMSO controls; settings: 10 µM; 24 h; SM minimal medium; subpopulation (auxotrophy): HLM
Summary of the method: as §1

[13] = tested on: Saccharomyces cerevisiae BY4741 SeMeCo community; test: z-score of subpopulation abundance vs DMSO median, subpopulation auxotrophic for HUM; higher = larger share of this subpopulation than in DMSO controls; settings: 10 µM; 24 h; SM minimal medium; subpopulation (auxotrophy): HUM
Summary of the method: as §1

[14] = tested on: Saccharomyces cerevisiae BY4741 SeMeCo community; test: z-score of subpopulation abundance vs DMSO median, subpopulation auxotrophic for LUM; higher = larger share of this subpopulation than in DMSO controls; settings: 10 µM; 24 h; SM minimal medium; subpopulation (auxotrophy): LUM
Summary of the method: as §1

[15] = tested on: Saccharomyces cerevisiae BY4741 SeMeCo community; test: z-score of subpopulation abundance vs DMSO median, subpopulation auxotrophic for HLUM; higher = larger share of this subpopulation than in DMSO controls; settings: 10 µM; 24 h; SM minimal medium; subpopulation (auxotrophy): HLUM
Summary of the method: as §1

[16] = tested on: Saccharomyces cerevisiae BY4741 SeMeCo community; test: z-score of subpopulation abundance vs DMSO median, subpopulation auxotrophic for HU; higher = larger share of this subpopulation than in DMSO controls; settings: 10 µM; 24 h; SM minimal medium; subpopulation (auxotrophy): HU
Summary of the method: as §1

SMILES	z-score of prototroph abundance [1]	z-score of subpopulation abundance [2]	z-score of subpopulation abundance [3]	z-score of subpopulation abundance [4]	z-score of subpopulation abundance [5]	z-score of subpopulation abundance [6]	z-score of subpopulation abundance [7]	z-score of subpopulation abundance [8]	z-score of subpopulation abundance [9]	z-score of subpopulation abundance [10]	z-score of subpopulation abundance [11]	z-score of subpopulation abundance [12]	z-score of subpopulation abundance [13]	z-score of subpopulation abundance [14]	z-score of subpopulation abundance [15]	z-score of subpopulation abundance [16]
OC(c1ccccc1)(c1ccccc1)C12CC[N+](CCOCc3ccccc3)(CC1)CC2 [Umeclidinium bromide]	0.82	-0.28	0.22	-0.23	-0.1	-0.42	-0.42	-0.29	-1.45	-0.7	-0.12	0.44	-0.43	-0.49	-0.28	–
O=c1c(-c2ccc(O)cc2)coc2c([C@@H]3O[C@H](CO)[C@@H](O)[C@H](O)[C@H]3O)c(O)ccc12 [Puerarin]	-0.2	0.72	-0.61	0.36	0.2	-0.47	-0.04	1.09	0.39	0.23	0.12	1.18	-0.25	-1.14	–	0.41
CCOc1cc(N)c(Cl)cc1C(=O)NCC1CN(Cc2ccc(F)cc2)CCO1 (stereo unspecified) [Mosapride]	0.05	0.39	-0.65	-0.39	0.06	0.77	-0.41	-0.23	-0.47	–	-0.42	0.45	0.4	-0.04	–	0.02
CN(C)[C@@H]1C(=O)C(C(N)=O)=C(O)[C@@]2(O)C(=O)C3=C(O)c4c(O)ccc(Cl)c4[C@@H](O)[C@H]3C[C@@H]12 [Demeclocycline HCl]	0.9	-1.78	-0.08	0.03	0.67	-0.08	-0.4	–	-0.64	–	-0.4	-0.17	-1	-0.57	-0.17	-0.34
Cc1ccccc1OCC(O)CO (stereo unspecified) [Mephenesin]	0.89	0	0.09	-0.22	-0.65	-0.42	0.02	-0.48	-0.82	-0.53	-0.38	-0.4	-0.77	-0.39	–	-0.86
CN(C)CCn1nnnc1SCC1=C(C(=O)O)N2C(=O)[C@@H](NC(=O)Cc3csc(N)n3)[C@H]2SC1 [Cefotiam hydrochloride]	-1.4	1.1	1.99	-0.08	1.72	1.53	–	1.4	–	1.92	1.21	0.75	0.5	1.11	0.99	0.76
CC[C@@]1(O)C(=O)OCc2c1cc1n(c2=O)Cc2cc3cc(O)ccc3nc2-1 [(S)-10-Hydroxycamptothecin]	0.14	0.87	1.09	–	0.82	-0.98	1.48	0.81	–	0.62	0.14	0.07	-0.24	0.42	-0.28	-1.09
CC1(C)S[C@@H]2[C@H](NC(=O)Cc3ccccc3)C(=O)N2[C@H]1C(=O)O.CCN(CC)CCOC(=O)c1ccc(N)cc1 [Penicillin G Procaine]	-1.56	0.35	0.99	-0.07	1.75	0.41	1	0.69	0.64	2.5	0.81	0.43	0.86	1.6	1.65	–
COc1ccc(C2CNC(=O)C2)cc1OC1CCCC1 (stereo not drawn) [S- (+)-Rolipram]	1.36	-0.3	-0.9	-0.01	-0.73	-0.96	-0.87	-0.72	-1.18	-0.58	-1.07	-0.94	-0.99	-1.24	-1.15	–
C[C@]12CC[C@@H]3c4ccc(O)cc4C[C@@H](CCCCCCCCC[S+]([O-])CCCC(F)(F)C(F)(F)F)[C@H]3[C@@H]1CC[C@@H]2O (stereo partly specified) [Fulvestrant]	-1.17	0.89	1.23	-0.43	0.56	0.81	1.39	0.9	0.53	0.87	1.48	0.89	1.23	1.7	–	0.88
CC1(C)CC[C@]2(C(=O)O)CC[C@]3(C)C(=CC[C@@H]4[C@@]5(C)CC[C@H](O)C(C)(C)[C@@H]5CC[C@]43C)[C@@H]2C1 [Oleanolic Acid]	–	0.25	-0.03	–	–	-0.16	–	1.05	0.1	0.59	0.15	0.33	0.93	0.78	0.12	0.23
CN(C)c1ccc(O)c2c1C[C@H]1C[C@H]3[C@H](N(C)C)C(=O)C(C(N)=O)=C(O)[C@@]3(O)C(=O)C1=C2O [Minocycline HCl]	-0.28	0.32	-0.03	0.78	-0.15	0.63	–	-0.22	0.25	0.73	0.06	0.31	-0.12	0.3	0.19	-0.3
CC(C)[C@H](N)C(=O)OCC(CO)OCn1cnc2c(=O)[nH]c(N)nc21 (stereo partly specified) [Valganciclovir HCl]	0.56	-0.49	0.28	-0.54	0.09	-0.94	-0.45	-0.64	-0.83	–	-0.52	0.99	-0.56	0.07	–	–
